Counter-ions that a name gives are not always drawn.
System: Vero E6 infected with SARS-CoV-2
Experiment: inhibition of SARS-CoV-2 cytopathic effect; higher = more antiviral protection, active = above 15
Conditions: 48 h

Measured: inhibition of SARS-CoV-2 cytopathic effect

COc1ccc(CC2NCCc3cc(OC)c(OC)cc32)cc1OC (stereo not given) [tetrahydropapaverine]
inactive: 1 nM 1.62% | 8.33 nM 0.89% | 100 nM -0.93% | 833.33 nM -3.46% | 10000 nM -3.09%

COCCCC/C(=N\OCCN)c1ccc(C(F)(F)F)cc1 [fluvoxamine]
inactive: 1 nM 6.3% | 8.33 nM 3.03% | 100 nM -1.16% | 833.33 nM -0.69% | 10000 nM -6.73%

Cc1cc(C)c(S(=O)(=O)Nc2cccc(C(F)(F)F)c2)c(C)c1
inactive: 1 nM -1.28% | 8.33 nM 1.26% | 100 nM 1.15% | 833.33 nM 1.42% | 10000 nM 2.48%

CC[C@@H](c1cccc(O)c1)[C@@H](C)CN(C)C [Tapentadol (hydrochloride)]
inactive: 1 nM 2% | 8.33 nM 1.05% | 100 nM 1.07% | 833.33 nM 3.03% | 10000 nM -0.29%

CCn1cc(C(=O)O)c(=O)c2cc3c(cc21)OCO3 [oxolinic-acid]
inactive: 1 nM -1.5% | 8.33 nM 0.26% | 100 nM -1.8% | 833.33 nM -0.9% | 10000 nM -3.06%

COc1cc(C[C@@H](CO)[C@H](CO)Cc2ccc(O)c(OC)c2)ccc1O [secoisolariciresinol-(-)]
inactive: 1 nM 1.65% | 8.33 nM 5.68% | 100 nM 0.9% | 833.33 nM 0.53% | 10000 nM -4.27%

CN1CCN(C(c2ccccc2)c2ccc(Cl)cc2)CC1 (stereo not given) [chlorcyclizine]
inactive: 1 nM -1.24% | 8.33 nM 1.4% | 100 nM -0.05% | 833.33 nM -3.64% | 10000 nM -10.6%

Nc1ccn([C@H]2CC[C@@H](CO)O2)c(=O)n1 [zalcitabine]
inactive: 1 nM -0.47% | 8.33 nM -1.89% | 100 nM -4.07% | 833.33 nM -2.84% | 10000 nM -0.03%

NCCC[C@H](N)C(=O)O [ornithine]
inactive: 1 nM -1.52% | 8.33 nM -1.05% | 100 nM -1.8% | 833.33 nM -2.37% | 10000 nM 2.35%

COC1=C[C@@H]2[C@@H]3Cc4ccc(OC)c(O)c4[C@]2(CCN3C)CC1=O [sinomenine]
inactive: 1 nM -1.85% | 8.33 nM 0.19% | 100 nM -1.8% | 833.33 nM 2.51% | 10000 nM 0.68%

CCC(=O)O[C@]1(C(=O)CCl)[C@@H](C)C[C@H]2[C@@H]3CCC4=CC(=O)C=C[C@]4(C)[C@@]3(F)[C@@H](O)C[C@@]21C [clobetasol-propionate]
inactive: 1 nM 1.28% | 8.33 nM 1.27% | 100 nM 0.69% | 833.33 nM 0.48% | 10000 nM 3.52%

CC[C@@H](C(N)=O)N1CCCC1=O [levetiracetam]
inactive: 1 nM 0.86% | 8.33 nM 0.42% | 100 nM 0.01% | 833.33 nM 0.56% | 10000 nM -0.05%

C[C@H](Nc1cc(NS(=O)(=O)N2CCC2)nc(SCc2cccc(F)c2F)n1)[C@@H](O)CO
inactive: 1 nM 3.09% | 8.33 nM 1.5% | 100 nM 0.2% | 833.33 nM 0.91% | 10000 nM 2.14%

COc1c(Nc2ccc(S(C)(=O)=O)nc2C)ncnc1OC1CCN(C(=O)OC(C)C)CC1
inactive: 1 nM -1.98% | 8.33 nM 0.8% | 100 nM 0.06% | 833.33 nM -1.17% | 10000 nM -1.76%

CC(C)c1nc(N(C)S(C)(=O)=O)nc(-c2ccc(F)cc2)c1/C=C/[C@@H](O)C[C@@H](O)CC(=O)O [rosuvastatin]
inactive: 1 nM -0.46% | 8.33 nM 0.22% | 100 nM -2.09% | 833.33 nM -3.33% | 10000 nM -2.75%

O=C1OC2(c3ccccc31)c1cc(I)c(O)c(I)c1Oc1c2cc(I)c(O)c1I [erythrosine]
inactive: 1 nM -2.4% | 8.33 nM -1.04% | 100 nM -2.6% | 833.33 nM -4.79% | 10000 nM -12.8%

COC(=O)Nc1ccc2[nH]cc(CCNC(C)=O)c2c1
inactive: 1 nM -2.08% | 8.33 nM -0.32% | 100 nM -1.52% | 833.33 nM -7.74% | 10000 nM -1.85%

CCN(CC)CCN(Cc1ccc(-c2ccc(C(F)(F)F)cc2)cc1)C(=O)Cn1c(SCc2ccc(F)cc2)nc(=O)c2c1CCC2 [darapladib]
inactive: 1 nM 1.47% | 8.33 nM 1.73% | 100 nM -1.85% | 833.33 nM -2.02% | 10000 nM -25.3%
